High-throughput results (PubChem)
IL-1B inflam inh = qHTS for Inhibitors of Inflammasome Signaling: IL-1-beta AlphaLISA Primary Screen. THP-1 LPS/ATP IL-1B secretion, AlphaLISA, 16 h; hits give low values. activity change, % at 57.5 µM. 360,000 compounds, 4.7% hits; in the data active = activity change below about -50%; inconclusive = mostly about -30% to -49%
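THP-1 cells pretreated 1 hr with compounds (up to 57.5 uM final), then stimulated with LPS (250 ng/mL final) plus ATP (1.25 mM final); secreted IL-1B measured by AlphaLISA after 16 hr, decreased signal indicating inhibition.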
DT40 TDP1 CPT = qHTS for Inhibitors of human tyrosyl-DNA phosphodiesterase 1 (TDP1): qHTS in cells in presence of CPT; chicken DT40 Tdp1-/-;hTDP1 cells + 20 nM CPT, ATP luminescence, 48 h; Potency, µM (series often up to 46.2 µM), inactives show top-dose activity change, negative = growth inhibition, most hits filed as inhibitors; 420,000 compounds, 12% hits; note: potency is the fitted concentration of half-maximal effect; nearly all actives have a fitted effect of over 55% in size
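Cell growth measured by CellTiter-Glo luminescence after a minimum 48 h, 37 C compound exposure with 20 nM CPT in Tdp1-knockout DT40 cells stably expressing hTDP1, seeded 400/well; qHTS titration format.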
DT40 TDP1 no CPT = qHTS for Inhibitors of human tyrosyl-DNA phosphodiesterase 1 (TDP1): qHTS in cells in absence of CPT. DT40 Tdp1-/- hTDP1 cells, no CPT, ATP luminescence, 48 h. Potency, µM (top dose mostly 46.2 µM), inactives show top-dose activity change, negative = growth inhibition, most hits filed as inhibitors. 420,000 compounds, 15% hits. AID 686978, 2013; note: potency is the fitted concentration of half-maximal effect; nearly all actives have a fitted effect of over 55% in size
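Growth of hTDP1-complemented DT40 Tdp1-knockout cells is measured by ATP luminescence after at least 48 hr compound exposure at 37 °C, with DMSO substituting for the 20 nM CPT used in the parallel screen.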
HT1080NT lethal = qHTS for induction of synthetic lethality in tumor cells producing 2HG: qHTS for the HT-1080-NT fibrosarcoma cell line; Potency, µM (top dose mostly 46.1 µM), for the others: at the highest dose activity, negative = less viability, usual class: cytotoxic; HT-1080-NT fibrosarcoma viability, CellTiter-Glo ATP luminescence, 48 h; 360,000 compounds, 1.6% hits;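 note: NT is the 2HG producing partner of a matched IDH1 knockdown line; potency is the fitted concentration of half-maximal effect; 0% = DMSO-treated cells and -100% = media-only wells without cells; nearly all actives have a fitted effect of over 55% in size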
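Luminescent CellTiter-Glo readout after 48 hours of compound exposure at 37 degrees C defined viability of HT-1080-NT cells. Activity was normalized to DMSO wells and cell-free media wells; concentration-response curves were fitted and assigned curve classes.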
HT1080 IDH1KD tx = qHTS for induction of synthetic lethality in tumor cells producing 2HG: qHTS for the HT-1080-IDH1KD cell line | Potency, µM (highest dose often 46.1 µM), for inactives: at the highest dose activity, negative = toxicity, usual class: cytotoxic | HT-1080 IDH1 knockdown viability, ATP luminescence, 48 h | AID 686971, 2013 | 360,000 compounds, 2% hits;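 note: potency is the fitted concentration of half-maximal effect; 0% = DMSO wells and -100% = cell-free medium wells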
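In this qHTS, HT-1080 cells depleted of IDH1 are exposed for 48 h at 37 °C to compound titrations. Toxicity is scored from CellTiter-Glo luminescence, with DMSO as full viability and medium alone as none.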
The depositor's hits bear a star; ? = inconclusive; . = not tested or not shown; [ ] = another dose, or the depositor's remark. An excerpt weighted towards active compounds, which were near 19% of everything screened. Unless noted, calls come from the whole dose curve; as a rule, active = well fitted curve in the direction sought with a large enough effect; inconclusive = small, poorly fitted or top-dose-only effect, or another doubt; inactive = no such curve, though single readings can be large; an effect the other way counts as inactive or inconclusive. Unless noted, % is set by controls: 0 for no effect and ±100 for the full control effect.

SMILES | IL-1B inflam inh | DT40 TDP1 CPT | DT40 TDP1 no CPT | HT1080NT lethal | HT1080 IDH1KD tx
Cc1[nH]n(-c2ccccc2)c(=O)c1/C=N/NC(=O)c1cccc([N+](=O)[O-])c1 | 134.6 | 0.259µM* | 0.651µM* | ? | ?
CC(=O)c1ccc(N2CCN(C(=O)/C=C/c3ccc(S(=O)(=O)N4CCOCC4)cc3)CC2)cc1 | 13.5 | 18.4µM* | 14.6µM* | -11.8% | -5.6%
Cc1cccc(S(=O)(=O)NC(=O)C2(C)CCN2C(=O)C2(c3ccc(Cl)cc3)CCC2)c1 (stereo not drawn) | 38.1 | -1.5% | -12.5% | -0.7% | 0.5%
COc1ccc(-c2noc(CSc3nnc(Cc4ccccc4)n3-c3cccc(C)c3)n2)cc1OC | -64.2* | 16.4µM* | 20.6µM* | ? | ?
Cc1ccc(C)c(N2CCN(c3nnnn3-c3ccccc3)CC2)c1 | 29.4 | ? | ? | ? | ?
C=CCN(CC=C)C(=S)NC(=O)/C=C/c1ccccc1 | 19.6 | ? | 23.1µM* | 10.3% | 13.6%
CC(C)(C)c1ccc(C(=O)NC(Cc2c[nH]c3ccccc23)C(=O)OCC(=O)c2ccc(Br)cc2)cc1 (stereo not drawn) | . | -8.4% | ? | . | .
O=S(=O)(c1cccc(C(F)(F)F)c1)N1CCN(c2nc(-c3ccccc3)nc3ccccc23)CC1 | . | -17.3% | -8.5% | . | .
OC(CN1CCOCC1)Cn1cnc2ccccc21 (stereo not drawn) | 9.3 | -7.5% | 13.4% | ? | 9.9%
Cc1cccc(N2CCN(C(=O)c3cccc(N4C(=O)C5CC=CC(C)C5C4=O)c3)CC2)c1C (stereo not drawn) | -12.7 | ? | 23.1µM* | 1.2% | -14.5%
Cc1ccc(OCCSc2nc3ccc(NC(=O)c4cccs4)cc3s2)cc1 | . | -24.4% | -25.3% | . | .
COc1ccc(CN2CCCC(n3cc(C(=O)N4CCCCC4)nn3)C2)c(OC)c1OC (stereo not drawn) | . | -5.2%[9.04 µM] | -12.4% | . | .
Cc1ccc(CN2C(=O)N/C(=C\c3cccn3-c3cccc(C(=O)O)c3)C2=O)cc1 | 37.7 | 8.2µM* | 7.31µM* | -0.5% | -6.6%
CCOC(=O)c1c(NC(=O)Cc2cccs2)sc(C(=O)NC2CCCCC2)c1C | 13.3 | ? | 16.4µM* | 7.1% | 7.2%
COc1ccc(CN(C(=O)COc2ccccc2)c2ccccc2C(=O)O)cc1 | 4.7 | -4.1% | -7.0% | 1.7% | -6.3%
Cc1c(Cc2ccccc2)c(=O)oc2c(O)c(O)ccc12 | 174.3 | -18.5% | ? | -0.9% | -20.7%
CC(=O)c1ccc(N2CCN(C(=O)Nc3ccc(C(C)C)cc3)CC2)cc1 | -25.6 | ? | 16.4µM* | ? | ?
CC[C@@H](NCCCn1cnc2c(SC)ncnc21)c1ccccc1 | 0.4 | 16.4µM* | ? | -1.1% | -29.6%
Cc1cccc(S(=O)Cc2ccc(C(=O)N3CCN(C(=O)c4ccco4)CC3)o2)c1 (stereo not drawn) | 3.3 | -18.5% | 8.4% | -3.7% | 7.9%
CN(C)c1ccc(C(=O)/C=C/c2ccccc2)cc1 | -101.8* | 20.6µM* | ? | -3.1% | ?
Cn1c(N)c(C(=O)COC(=O)c2cc(C(F)(F)F)nc3ccccc23)c(=O)n(Cc2ccccc2)c1=O | 10.8 | 23.1µM* | ? | -3.1% | 1.6%
CCOc1cccc(CNc2nnnn2C)c1 | 31.3 | -2.9% | -6.5% | 3.8% | 0.8%
Cc1ccccc1CS(=O)(=O)Cc1ccc(C(=O)NCc2ccc(F)cc2)o1 | . | ? | 16.4µM* | . | .
CC(C)(C)OC(=O)N1CCC(c2c(C(=O)NCCN3CCc4ccccc4C3)cnn2-c2ccc(F)cc2F)CC1 | . | 20.6µM* | 11.6µM* | . | .
NC(c1csc(NC(=O)Nc2ccccc2Cl)n1)C1CCCCC1 (stereo not drawn) | 0.0 | 23.1µM* | 16.4µM* | ? | ?
SMILES | IL-1B inflam inh | DT40 TDP1 CPT | DT40 TDP1 no CPT | HT1080NT lethal | HT1080 IDH1KD tx
COc1cccc(-c2oc3c(c2C#CCCO)C(O)CCC3)c1 (stereo not drawn) | 3.2 | -7.5% | -15.0% | 3.6% | 0.6%
COCCCn1c(=N)c(C(=O)NC2CCCC2)cc2c(=O)n3cccc(C)c3nc21 | . | ? | 23.1µM* | . | .
Cc1ccc(SCCc2cc[n+](CC(=O)c3ccccc3)cc2)cc1 | -150.8* | 16.4µM* | 16.4µM* | 1.1% | -1.2%
CNC(=O)COc1ccc(NC(=O)CCn2nc(-c3ccc(C)cc3)c3ccccc3c2=O)cc1 | . | ? | 20.6µM* | . | .
CCOc1ncnc2c1[nH]c1ccccc12 | ? | ? | ? | -20.9% | -16.7%
CCC(Sc1nc2cc(OC)c(OC)cc2c(=O)n1Cc1ccco1)C(=O)NCCOC (stereo not drawn) | 91.1 | -24.3% | -28.0% | -0.3% | -13.7%
COc1ccccc1CNC(=O)N1CCN(S(=O)(=O)c2ccccc2)CC1 | -8.9 | -17.9% | -0.7% | 3.3% | 5.8%
Cc1occc1C(=O)NNC(=S)NC(=O)COc1ccc(Cl)cc1Cl | 7.5 | ? | 18.4µM* | -0.4% | -19.3%
COC(=O)C1=C(C)N(CCCC(=O)O)C(=O)NC1c1ccccc1Cl (stereo not drawn) | 15.3 | -5.7% | -1.2% | 27.4% | 12.7%
C/C(=N\Nc1cc(N2CCCCC2)nc(C)n1)c1ccc(Br)cc1 | -50.6* | 13µM* | 5.8µM* | ? | ?
O=C(CSc1nnc(NC(=O)c2cccc(F)c2)s1)NC1CCCC1 | -5.8 | 9.8% | -11.1% | 14.3% | 10.4%
C[C@@H](CSc1ccc(Br)cc1)CN1CC[C@H](O)CCC1=O | 20.7 | 12.6µM* | 12.6µM* | -0.6% | -5.5%
N#C/C(=C\c1ccc(-c2cccc([N+](=O)[O-])c2)o1)C(=O)Nc1nc(-c2cccs2)cs1 | 7.2 | ? | ? | 16.8% | 6.1%
N#Cc1ccc(C(=O)N2CCC3CC2c2cc(-c4ccccc4)ccc23)cc1 (stereo not drawn) | -5.0 | ? | ? | -2.6% | 0.8%
CC1Cc2[nH]c(=S)[nH]c(=O)c2C(c2ccc(F)cc2)O1 (stereo not drawn) | 13.4 | 3.6% | -22.6% | 12.1% | 16.4%
COc1ccc(Cl)cc1NC(=O)Cn1cc(C(=O)c2ccc(C)cc2)c(=O)c2ccc(C)nc21 | . | ? | 23.1µM* | . | .
